Measured values taken from PubChem BioAssay AID652105 (National Center for Advancing Translational Sciences (NCATS), 2013).
The whole screen tested about 330,000 compounds, of which about 4,100 (1.2%) were called active. Not shown: some 2% with an inconclusive outcome. The calls were made as follows: active = max response of -50% or lower; inconclusive = between -30% and -50%; inactive = -30% or higher. The list comes from a sample in which actives are over-represented; it also holds similar structures and randomly drawn compounds.

Biological target: Phosphatidylinositol 5-phosphate 4-kinase type-2 alpha (Homo sapiens) (UniProt P48426)
Assay: qHTS for Inhibitors of phosphatidylinositol 5-phosphate 4-kinase (PI5P4K); also: value at the top dose of about 77 µM
Settings: PI5P4Kalpha enzyme, ADP-Glo luminescence, 60 min; stronger effect = lower value
Outline: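 Compounds were pin-transferred onto PI5P4Kalpha and substrate in HEPES pH 7.4 buffer with EGTA, CHAPS and 5% DMSO. ATP (5 microM final) started the reaction, which ran 60 minutes at room temperature before ADP-Glo detection.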
% is scaled to controls: 0 for no effect and ±100 for the full control effect.

Sequence of Phosphatidylinositol 5-phosphate 4-kinase type-2 alpha (Homo sapiens) (P48426 whole entry, looked up): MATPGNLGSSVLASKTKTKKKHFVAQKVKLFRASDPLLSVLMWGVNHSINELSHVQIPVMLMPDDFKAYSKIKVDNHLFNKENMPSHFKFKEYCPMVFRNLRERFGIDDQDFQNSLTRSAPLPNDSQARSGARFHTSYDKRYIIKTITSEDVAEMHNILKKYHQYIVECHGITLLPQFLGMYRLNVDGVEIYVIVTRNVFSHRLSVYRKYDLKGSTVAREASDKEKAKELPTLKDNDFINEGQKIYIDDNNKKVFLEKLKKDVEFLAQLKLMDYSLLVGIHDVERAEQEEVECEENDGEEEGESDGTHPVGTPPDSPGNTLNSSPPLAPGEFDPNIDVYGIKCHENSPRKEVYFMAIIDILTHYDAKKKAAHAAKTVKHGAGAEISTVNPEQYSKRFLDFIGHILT

Row | SMILES | max response
1 | COc1ccc([C@H]2CC(=O)C[C@@H](CCn3cc(CC4CCCC4)nn3)O2)cc1 | 9.59% (inactive)
2 | COc1ccc(N2C(=O)CC(Nc3ccc(F)cc3)C2=O)c([N+](=O)[O-])c1 (stereo not given) | -6.93% (inactive)
3 | NC(c1ccccc1)c1csc(NC(=O)Nc2cccc(C(F)(F)F)c2)n1 (stereo not given) | -16.7% (inactive)
4 | CCCCNC(=O)CN1C(=O)NC(Cc2ccccc2)(Cc2ccccc2)C1=O | 0.277% (inactive)
5 | CCc1c(C)nc2cc(-c3cccs3)[nH]n2c1=O | -0.23% (inactive)
6 | Cc1ccnc(SC2CC(=O)N(c3ccccc3)C2=O)n1 (stereo not given) | -1.33% (inactive)
7 | CCOC(=O)C1=CC[C@@H](c2ccccc2)N(S(=O)(=O)c2ccc(C)cc2)[C@H]1c1cccc(OC)c1 | 4.01% (inactive)
8 | O=c1c2ccccc2oc2nc(C3CCCCC3)n(Cc3ccco3)c(=O)c12 | 0.643% (inactive)
9 | Cc1ccc(C(=O)N2CCCc3ccccc32)c(Cl)c1 | 0.412% (inactive)
10 | C=CCC1=C/C(=C\c2c(N)n3nc(CC(=O)N4CCOCC4)sc3nc2=O)C=C(OC)C1=O | -61.1% (active)
11 | CCCCN(C=O)c1c(CC)nc2c(OCCC3CCCCC3)cccn12 | -11.5% (inactive)
12 | C=CCn1cnc2scc(-c3ccccc3)c2c1=O | -1.04% (inactive)
13 | C[C@H](CO)N1C[C@H](C)[C@H](CN(C)C(=O)c2ccncc2)OCc2ccccc2-c2c(n(C)c3ccccc23)C1=O | 0.39% (inactive)
14 | Cc1ccc(NS(=O)(=O)c2ccc(N/N=C/c3ccccc3OCC(=O)O)c([N+](=O)[O-])c2)c(C)c1 | 0.282% (inactive)
15 | COc1ccc(OCCCC(=O)Nc2nnc(C3CCCO3)s2)cc1 (stereo not given) | -53% (active)
16 | CC(C)C[C@H]1CNC(=O)C(=O)N1C[C@H]1CCCN1C[C@H](Cc1ccc(O)cc1)N1C[C@H](CC(C)C)N(CC2CCCCCC2)C(=O)C1=O | -0.421% (inactive)
17 | O=C(O)c1cc([N+](=O)[O-])c(Nc2cccc3ccccc23)c([N+](=O)[O-])c1 | -64.5% (active)
18 | O=C(/C=C/c1c(F)cccc1Cl)Nc1nn[nH]n1 | -56.7% (active)
19 | Cc1nn(CC(=O)Nc2ccc(F)cc2)c(=O)c2ccccc12 | -3.79% (inactive)
20 | N#Cc1cccc(NC(=O)c2cc(C3CCCCN3C(=O)CCc3ccccc3)on2)c1 (stereo not given) | -3.06% (inactive)

Row | SMILES | max response
21 | COC(=O)[C@]12CCCCC=C1N(Cc1ccccc1)C(=O)[C@H](CC(=O)NCc1ccc(C)o1)C2 | -16.1% (inactive)
22 | O=C(N/N=C/c1cc(Cl)cc([N+](=O)[O-])c1O)C(O)(c1ccccc1)c1ccccc1 | 3.34% (inactive)
23 | O=C(c1ccccc1)c1ccc(C(=O)N2CCN(c3ccccc3)CC2)cc1 | 6.71% (inactive)
24 | Cc1ccc(/C=C/C(=O)Nc2ccc([N+](=O)[O-])c(NC(=O)/C=C/c3ccc(C)o3)c2)o1 | -71.8% (active)
25 | C=CCc1cccc(/C=N/NC(=O)COc2ccc(-n3cnnn3)cc2)c1O | -0.249% (inactive)
26 | COc1ccc(CNC(=O)c2ccc(-c3cccnc3)c3ccoc23)cc1OC | 0.62% (inactive)
27 | COC(=O)C[C@H]1C=C[C@H](NC(=O)c2ccc(F)cc2)[C@@H](CO)O1 | -0.944% (inactive)
28 | CN1C(=O)/C(=C/c2ccco2)SC1=Nc1cccc(C(=O)O)c1 | -16.9% (inactive)
29 | COc1ccc(C(C(=O)Nc2c(C)cccc2C)N2CCN(c3ccc(C)cc3)CC2)cc1 (stereo not given) | 5.89% (inactive)
30 | CCCCCCN1CCN(C2CN(Cc3cn(Cc4ccc(F)cc4)nn3)S(=O)(=O)C2)CC1 (stereo not given) | 0.312% (inactive)
31 | Cc1ccc(/C=N/NC(=S)NC2CCCCC2)o1 | -0.109% (inactive)
32 | O=C(/C=C/c1ccc2c(c1)OCCO2)c1ccc(O)cc1 | -20.1% (inactive)
33 | COc1cncc(-c2cnc3sc(NCCc4ccccn4)nn23)c1 | -5.87% (inactive)
34 | CC(=O)N1CC[n+]2c(-c3ccc([N+](=O)[O-])cc3)csc21 | -61% (active)
35 | COc1ccc(Br)cc1/C=N/Nc1ccc(S(=O)(=O)Nc2ccccc2C(=O)O)cc1[N+](=O)[O-] | -15.6% (inactive)
36 | O=C(N/N=C/c1ccco1)c1ccc(C(=O)N/N=C/c2ccco2)o1 | -70.9% (active)
37 | CCOC(=O)C1=CCC(c2ccc(F)cc2)N(S(=O)(=O)c2ccc(C)cc2)C1 (stereo not given) | 8.18% (inactive)
38 | CC(=O)Nc1cc(-c2ccccc2F)cn2c(-c3cccc(C(F)(F)F)c3)cnc12 | -3.13% (inactive)
39 | O=C1[C@H]2[C@@H](c3ccc(C(F)(F)F)cc3)N[C@]3(CCCN(Cc4ccc(Cl)cc4)C3=O)[C@H]2C(=O)N1Cc1ccccc1 | 6.21% (inactive)
40 | O=c1[nH]c2ccccc2s1 | 5.23% (inactive)

Row | SMILES | max response
41 | S=c1[nH]nc(-c2cc(-c3ccccc3)n[nH]2)n1/N=C/c1c2ccccc2cc2ccccc12 | -58.9% (active)
42 | COC(=O)c1ccc2nc(-c3ccc(Cl)cc3)c(Cc3cccc(F)c3)n2c1 | 7.01% (inactive)
43 | CCCCC[C@H](C)N1C[C@@H](COCc2ccccc2)Oc2cc(N3CC[C@@H](N(C)C)C3)ccc2S1(=O)=O | 27.1% (inactive)
44 | CC(=O)c1ccc(S(=O)(=O)N2CCC3(CC2)OCCO3)cc1 | 1.8% (inactive)
45 | CCOc1ccc(CCNC(=O)COC(=O)c2ccc(C)c(S(=O)(=O)N3CCOCC3)c2)cc1OCC | -2.07% (inactive)
46 | CC(C)Nc1nnc(SCC(=O)c2c[nH]c3ccccc23)s1 | -3.57% (inactive)
47 | COc1ccc(C(O)C(O)(C(=O)OC(C)C)c2ccc(C)cc2)cc1 (stereo not given) | -0.92% (inactive)
48 | CC(=O)c1cccc(-c2cnc3c(NC=O)cc(-c4ccc(N5CCN(C)CC5)cc4)cn23)c1 | -0.912% (inactive)
49 | O=C(N/N=C/c1cc2c(cc1Br)OCO2)C1COc2ccccc2O1 (stereo not given) | 0.44% (inactive)
50 | CCn1c(COc2c(C)cccc2C)nnc1SCc1nc2ccccc2c(=O)[nH]1 | -1.01% (inactive)
51 | COc1cccc(CNC(=O)[C@@H]2CCCN2C(=O)[C@@H]2CCCN2C(=O)c2ccccc2)c1 | -1.24% (inactive)
52 | O=C1c2cccnc2C(=O)N1Cc1cccs1 | 0.461% (inactive)
53 | CC1=NN(c2ccccc2)C(=O)C1C(=O)c1ccc([N+](=O)[O-])cc1 (stereo not given) | 0.85% (inactive)
54 | Cc1ccccc1Nc1nnc(SCC(=O)c2cc3ccccc3o2)s1 | -19.3% (inactive)
55 | Cc1ccc(S(=O)(=O)Oc2ccc(/C=N/NC(=O)c3ccncc3)cc2)cc1 | 3.82% (inactive)
56 | O=C1/C(=C/c2ccc(F)cc2)SC(=S)N1NS(=O)(=O)c1ccccc1 | -65.3% (active)
57 | Cc1cc(N2C(=O)C(O)=C(C(=O)c3ccc(C)o3)C2c2ccc(OCc3ccccc3)cc2)no1 (stereo not given) | -59.9% (active)
58 | Cn1c(SCC(=O)Nc2ccc(Cl)cc2)nc(O)cc1=O | -57.1% (active)
59 | CC(C)NC(=O)C1(C)CCCCN1Cc1cccc(C(F)(F)F)c1 (stereo not given) | 22.3% (inactive)
60 | CC(C)(C)c1nnc2sc(SCC(O)=C(C#N)c3nc4ccccc4[nH]3)nn2c1=O | -56.5% (active)
